VHR inh abs = VHR1 phosphatase inhibitors, primary screen, biochemical, absorbance, uHTS; Dual specificity protein phosphatase 3 (Homo sapiens), P51452; recombinant VHR phosphatase, pNPP absorbance; inhibition, % at 13.3 µM; 290,000 tested, 0.52% active; in the data active means inhibition above about 50%
Target sequence (P51452 whole entry, looked up): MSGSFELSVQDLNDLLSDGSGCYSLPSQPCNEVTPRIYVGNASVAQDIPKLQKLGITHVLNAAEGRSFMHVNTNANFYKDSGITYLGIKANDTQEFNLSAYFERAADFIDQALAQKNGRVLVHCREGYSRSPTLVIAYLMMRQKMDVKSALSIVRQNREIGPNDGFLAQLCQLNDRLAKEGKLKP
CCHF vOTU inh = CCHFV vOTU protease inhibitors, primary screen, biochemical, Pep-AMC substrate, fluorescence | Crimean-Congo hemorrhagic fever virus L polyprotein viral ovarian tumor (vOTU) protease … | inhibition, % at 11.5 µM | 370,000 tested, 0.55% active; in the data active means inhibition above about 30%; further: 0% = vehicle wells with enzyme and 100% = no enzyme wells
RecA intein inh = Mtb RecA intein splicing inhibitors, primary screen, biochemical, fluorescence, HTS; cell-free RecA intein splicing; inhibition, % (test concentration not listed); 290,000 tested, 0.75% active; AID 2221, 2009; in the data active means inhibition above about 30%;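 further: 0% = vehicle wells and 100% = reference inhibitor control wells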
GDH-TPI counter-1 = GDH-TPI coupling enzyme inhibitors, primary screen, artefact control for M. tuberculosis FBA inhibitor project, biochemical, absorbance, full deck; 360,000 tested, 1.2% active; AID 588335, 2011; GDH-TPI coupled enzyme counterscreen, NADH absorbance; inhibition, % at 4.8 µM; in the data active means inhibition above about 30%;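 further: 0% = DMSO wells and 100% = wells lacking the enzyme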
3CLpro inhibitor = SARS-CoV 3CLpro protease inhibitors, primary screen, biochemical, quenched FRET. Replicase polyprotein 1ab (Severe acute respiratory syndrome coronavirus), P0C6X7. recombinant SARS-CoV 3CLpro, quenched FRET peptide cleavage. inhibition, % at 6 µM. 290,000 tested, 0.14% active; in the data active means inhibition above about 12%
FBA Mtb inh = Mtb FBA enzyme inhibitors, primary screen, biochemical, fluorescence, strain H37Rv. purified M. tuberculosis FBA, fluorescence read-out. inhibition, % at 1 µM. 360,000 tested, 2.3% active;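 further: 0% = vehicle and 100% = reference inhibitor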
Target sequence (P9WQA3 whole entry, looked up): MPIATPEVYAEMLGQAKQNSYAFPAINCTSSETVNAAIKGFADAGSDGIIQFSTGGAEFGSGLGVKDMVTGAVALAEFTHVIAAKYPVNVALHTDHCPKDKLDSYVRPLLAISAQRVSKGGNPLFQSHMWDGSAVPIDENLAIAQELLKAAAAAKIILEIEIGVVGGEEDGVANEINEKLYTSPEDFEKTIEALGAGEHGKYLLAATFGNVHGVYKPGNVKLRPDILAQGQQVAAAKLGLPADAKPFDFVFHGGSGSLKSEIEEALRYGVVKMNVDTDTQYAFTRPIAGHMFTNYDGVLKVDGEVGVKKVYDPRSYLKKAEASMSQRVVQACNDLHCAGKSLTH
Mtb FBA inh conf = M. tuberculosis aldolase blockers, biochemical, fluorescence, strain H37Rv, confirmation; shares compounds with FBA Mtb inh; 5,600 tested, 78% active; purified M. tuberculosis FBA, fluorescence read-out; AID 651616, 2012; inhibition, % at 1 µM;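 further: 0% = vehicle wells and 100% = reference inhibitor wells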
GDH-TPI counter-2 = GDH-TPI coupling enzyme inhibitors, artefact control for M. tuberculosis FBA inhibitor project, biochemical, fluorescence, high throughput; GDH-TPI coupled enzyme counterscreen; shares compounds with FBA Mtb inh; 5,600 tested, 81% active; inhibition, % at 1 µM; AID 652141, 2013; in the data active means inhibition above about 10%
* hit, by the source's call. Rows were chosen to be rich in hits. Some 4.7% of all compounds tested hit in one or more screens of this group. Unless noted, no stated cut-off is given here; in the data, active means inhibition above about 27%; inactive means the rest.

Screening COc1ccc(-c2oc3ncnc(NCCCN(C)C)c3c2-c2ccc(OC)cc2)cc1 returned VHR inh abs 5, CCHF vOTU inh -39, RecA intein inh -4, GDH-TPI counter-1 16, 3CLpro inhibitor -1, FBA Mtb inh 46*, Mtb FBA inh conf 69* and GDH-TPI counter-2 72*.
Cc1cc(C)c(S(=O)(=O)NCC(=O)NCc2ccco2)c(C)c1 was read as VHR inh abs 12, CCHF vOTU inh -11, RecA intein inh -1, GDH-TPI counter-1 -5, 3CLpro inhibitor 2 and FBA Mtb inh -1.
COc1ccc(/C=N/n2c(C)nc3ccccc3c2=O)cc1OC was read as VHR inh abs 5, CCHF vOTU inh -4, RecA intein inh -1, GDH-TPI counter-1 7, 3CLpro inhibitor -4 and FBA Mtb inh 0.
Screening CCOC(=O)C(C)Sc1nc(N2CCOCC2)c2c(c1C#N)CC(C)(C)OC2 (stereo unspecified) returned CCHF vOTU inh 0, RecA intein inh 0, GDH-TPI counter-1 2 and FBA Mtb inh 2.
`CCN(CC)S(=O)(=O)c1cccc(C(=O)Nc2nncs2)c1` gave VHR inh abs 45, CCHF vOTU inh -10, RecA intein inh -3, GDH-TPI counter-1 13, 3CLpro inhibitor -1 and FBA Mtb inh 8.
Screening COc1ccc2c(c1)oc(=O)c1ccccc12 returned VHR inh abs 9, CCHF vOTU inh -72, RecA intein inh -1, GDH-TPI counter-1 5, 3CLpro inhibitor 2, FBA Mtb inh 88*, Mtb FBA inh conf 41* and GDH-TPI counter-2 31*.
Cc1ccc2nc(NCC(=O)O)nc(-c3ccccc3)c2c1 was read as VHR inh abs 29, CCHF vOTU inh -25, RecA intein inh -122, GDH-TPI counter-1 -1, 3CLpro inhibitor -1, FBA Mtb inh 30*, Mtb FBA inh conf 54* and GDH-TPI counter-2 46*.
`CCc1ccccc1Oc1nc(NCc2ccccc2)nc2ccsc12` gave CCHF vOTU inh 14, GDH-TPI counter-1 7 and FBA Mtb inh 1.
For O=C(Nc1ccc2[nH]ccc2c1)c1cc(-c2ccc(Cl)cc2)nc2ccccc12 the results were CCHF vOTU inh 9.
Screening CCCCC(=O)Nc1cc2nn(-c3ccc(OC)cc3)nc2cc1C returned VHR inh abs 7, CCHF vOTU inh 1, RecA intein inh 2, GDH-TPI counter-1 -1, 3CLpro inhibitor 2, FBA Mtb inh 27*, Mtb FBA inh conf 151* and GDH-TPI counter-2 121*.
For O=C(CN1CCCCCC1)NCC1CCCO1 (stereo unspecified) the results were VHR inh abs 11, CCHF vOTU inh -13, RecA intein inh 0, GDH-TPI counter-1 -3, 3CLpro inhibitor -4, FBA Mtb inh 97*, Mtb FBA inh conf 80* and GDH-TPI counter-2 73*.
O=c1[nH][nH]c2c([N+](=O)[O-])ccc(F)c12 was read as CCHF vOTU inh -2.
O=C(CN1C(=O)CCC1=O)Nc1nc(-c2nc3ccccc3s2)cs1 was read as VHR inh abs 1, CCHF vOTU inh -8, RecA intein inh 2, GDH-TPI counter-1 -2, 3CLpro inhibitor -5, FBA Mtb inh 34*, Mtb FBA inh conf 10 and GDH-TPI counter-2 4.
For CCC(C)NC(=O)c1cnn2c(C)c3c(nc12)CCCC3 (stereo unspecified) the results were VHR inh abs 7, CCHF vOTU inh -35, RecA intein inh -1, GDH-TPI counter-1 15, 3CLpro inhibitor 0, FBA Mtb inh 46*, Mtb FBA inh conf active and GDH-TPI counter-2 active.
For COc1cccc(Oc2nc(-c3ccccc3O)nc3ccccc23)c1 the results were VHR inh abs 6, CCHF vOTU inh -3, RecA intein inh -1, GDH-TPI counter-1 6, 3CLpro inhibitor 4 and FBA Mtb inh 2.
Screening COCCCn1c(C(=O)NCCN2CCOCC2)cc2c(=O)n3cccc(C)c3nc21 returned VHR inh abs 18, CCHF vOTU inh -90, RecA intein inh -58, GDH-TPI counter-1 7, 3CLpro inhibitor -5, FBA Mtb inh 78*, Mtb FBA inh conf active and GDH-TPI counter-2 161*.
`CCOc1ccc(/C=C/c2nc(C#N)c(NCCCOC)o2)cc1` gave VHR inh abs 6, CCHF vOTU inh -29, RecA intein inh 0, GDH-TPI counter-1 20, 3CLpro inhibitor 3 and FBA Mtb inh 12.
Screening COc1ccc(-c2cc(C(=O)OCc3ccccn3)c3ccccc3n2)cc1 returned VHR inh abs -35, CCHF vOTU inh -34, RecA intein inh 1, GDH-TPI counter-1 1, 3CLpro inhibitor 4, FBA Mtb inh 44*, Mtb FBA inh conf 107* and GDH-TPI counter-2 86*.
CCOc1c2ccc(C(=O)NCc3ccc(OC)cc3)cc2nn1CCOC was read as VHR inh abs 1, CCHF vOTU inh -56, RecA intein inh 0, GDH-TPI counter-1 4, 3CLpro inhibitor 3, FBA Mtb inh 60*, Mtb FBA inh conf 99* and GDH-TPI counter-2 72*.
CCCCCCCCN1C(=O)[C@@H](CC(=O)N2CCCC2)C[C@@]2(C(=O)OC)C1=C[C@H](C(C)(C)C)O[C@@H]2C was read as CCHF vOTU inh 27.
Cn1c2ccccc2c2cc(C(=O)N3CCN(CCO)CC3)sc21 was read as VHR inh abs 7, CCHF vOTU inh 4, RecA intein inh 6, GDH-TPI counter-1 18, 3CLpro inhibitor -6, FBA Mtb inh 29*, Mtb FBA inh conf 122* and GDH-TPI counter-2 90*.
O=C(/C=C/c1ccc2c(c1)OCO2)Nc1nc(-c2ccc(F)cc2F)cs1 was read as VHR inh abs 5, RecA intein inh -4 and 3CLpro inhibitor 1.
`CCOC(=O)c1[nH]c2ccc(OC)cc2c1N=CN(C)C` gave VHR inh abs 12, CCHF vOTU inh -13, RecA intein inh -5, GDH-TPI counter-1 3, 3CLpro inhibitor 2, FBA Mtb inh 39*, Mtb FBA inh conf active and GDH-TPI counter-2 175*.
Cc1nc2scc(C)n2c(=O)c1S(=O)(=O)NCC1CCN(Cc2ccc(F)cc2)CC1 was read as VHR inh abs 12, CCHF vOTU inh -12, RecA intein inh 3, GDH-TPI counter-1 22, 3CLpro inhibitor -2, FBA Mtb inh 32*, Mtb FBA inh conf 121* and GDH-TPI counter-2 90*.
